# Laboratory results reported in PubChem BioAssay (NCATS).
# The source made the active and inactive calls. Calls come from the whole dose curve; as a rule, active = well fitted curve in the direction sought with a large enough effect; inconclusive = small, poorly fitted or top-dose-only effect, or another doubt; inactive = no such curve, though single readings can be large; an effect the other way counts as inactive or inconclusive. Residues, ends and D or L forms follow the SMILES beside them. *: point of attachment. Cbz = O=C(OCc1ccccc1)*
# Tested on: not listed separately
# Experiment: Validation qHTS assay for inhibitors of Activation Induced Cytidine Deaminase (AID): UDG Counterscreen signal (AID 1347427); note: 0% is about no effect
# Details: biochemical UDG counterscreen, fluorescence signal; series mostly up to 115 µM; activity, negative = inhibition: at the top concentration
# In short: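 Fluorescence at 560 nm excitation, 665 nm emission reports UDG signal after 250 mM NaOH (2x) addition and 30 min. Enzymes (AID 1 uM, UDG 2 U/mL, at 4/3x) preincubated 10 min with compound, then 4 h with 4x 250 nM DJC20/DJC23 substrate at room temperature.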
row,Structure (SMILES),"activity, negative = inhibition"
1,NC1CONC1=O (stereo unspecified),11.3% (inactive)
2,CC(=O)[C@H]1CCC2C3CC=C4C[C@@H](OS(=O)(=O)O)CC[C@]4(C)C3CC[C@@]21C (stereo partly specified),13.3% (inactive)
3,CC1=C(/C=C/C(C)=C/C=C/C(C)=C\C(=O)O)C(C)(C)CCC1,6.75% (inactive)
4,COC(=O)[C@H](NC(=O)c1cc(-c2ccccc2)nc2ccccc12)c1ccccc1,9.52% (inactive)
5,COc1ccc2c(c1)c(CC(=O)O)c(C)n2C(=O)c1ccccc1,8.89% (inactive)
6,Cc1nc2c(OCc3ccccc3)cccn2c1CC#N,2.15% (inactive)
7,O=C(O)CCC(=O)N1CCCC1C(=O)O (stereo unspecified),-2.83% (inactive)
8,O=C(O)Cc1ccc(O)c(O)c1,5.04% (inactive)
9,CCCCOc1cc(CC2CNC(=O)N2)ccc1OC (stereo unspecified),6.86% (inactive)
10,CCCc1c(OCCCOc2ccc(OCC(=O)O)cc2)ccc(C(C)=O)c1O,12.7% (inactive)
11,OCC1NCC(O)C(O)C1O (stereo unspecified),12.3% (inactive)
12,CC(C)(C)c1ccc(/C=C/C(=O)Nc2ccc3c(c2)OCCO3)cc1,-4.2% (inactive)
13,CCCCCC(O)CCCC(=O)O (stereo unspecified),9.56% (inactive)
14,O=C(O)Cc1c[nH]c2ccc(O)cc12,-2.7% (inactive)
15,Cn1cc(C(=O)OCC2CCN(CCNS(C)(=O)=O)CC2)c2ccccc21,11% (inactive)
16,CCCCCCC(=O)OC1CC(C)(C)NC(C)(C)C1,5.26% (inactive)
17,COc1ccc(C(=O)NCc2cccnc2)cc1C(=O)NCc1cccnc1,5.58% (inactive)
18,C=CCN1CCc2c(cc(O)c(O)c2Cl)C(c2ccccc2)C1 (stereo unspecified),-4.33% (inactive)
19,NCC(O)(CS(=O)(=O)O)c1ccc(Cl)cc1 (stereo unspecified),2.68% (inactive)

row,Structure (SMILES),"activity, negative = inhibition"
1,NC(N)=NC(N)=Nc1ccccc1,12.4% (inactive)
2,COc1cc(CC(=O)O)ccc1O,-3.33% (inactive)
3,O=C(O)c1ccccc1Nc1ccccc1,9.85% (inactive)
4,Nc1ncnc2c1nc(Br)n2C1OC2COP(=O)(O)O[C@@H]2C1O (stereo partly specified),14% (inactive)
5,Cc1nc(N=Nc2ccc(S(=O)(=O)O)cc2S(=O)(=O)O)c(COP(=O)(O)O)c(C=O)c1O,4.82% (inactive)
6,Nc1nc2c(cnn2CCc2ccccc2)c2nc(-c3ccco3)nn12,3.57% (inactive)
7,CC(N)(Cc1ccc(O)c(O)c1)C(=O)O (stereo unspecified),-5.32% (inactive)
8,CC(C)[C@H](NC(=O)OCc1ccccc1)C(=O)N[C@H](C=O)Cc1ccccc1 (Cbz-Val-Phe-aldehyde),10.1% (inactive)
9,COc1cccc(OC)c1OCCNCC1CSc2ccccc2O1 (stereo unspecified),-0.0656% (inactive)
10,N=S(=O)(O)Cc1noc2ccccc12,4.61% (inactive)
11,CC(O)C(O)[C@H]1CNc2nc(N)[nH]c(=O)c2N1 (stereo partly specified),13% (inactive)
12,Oc1cc(O)c2c(c1)O[C@H](c1ccc(O)c(O)c1)[C@@H](O)C2,10.4% (inactive)
13,CCCCCCN(CCCCCC)C(=O)Cc1c(-c2ccc(F)cc2)[nH]c2ccccc12,-9.11% (inactive)
14,Cn1cc(C(F)(F)F)nc1-c1ccc(OCC(O)CNCCOc2ccc(O)c(C(N)=O)c2)cc1 (stereo unspecified),10.5% (inactive)
15,CCCC(=O)NCCc1c2n(c3ccc(OC)cc13)CCCc1ccccc1-2,-3.49% (inactive)
16,CC(=O)NCCc1c[nH]c2ccc(O)cc12,9.63% (inactive)
17,NCCS(=O)O,7.17% (inactive)
18,N[C@H](C(=O)O)c1cc(O)cc(O)c1,11.8% (inactive)
19,NC(C(=O)N[C@@H]1C(=O)N2C(C(=O)O)=C(Cl)CS[C@H]12)c1ccccc1 (stereo partly specified),12.4% (inactive)

# Molecular target: Single-stranded DNA cytosine deaminase (Homo sapiens) (UniProt Q9GZX7)
# Experiment: Validation qHTS assay for inhibitors of Activation Induced Cytidine Deaminase (AID): AID signal (AID 1347429); note: % is set by controls: 0 for no effect and ±100 for the full control effect
# Details: Recombinant AID, FRET ssDNA deamination with UDG, fluorescence; series mostly up to 115 µM; activity change, negative = inhibition: at the top concentration
# In short: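 Steps: dispense AID with UDG; pin-transfer compound up to 114 uM final; add DJC20/DJC23 substrate and hold 4 hr at room temperature; add NaOH, hold 30 min; read FRET signal (540/590 nm).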
# Chain of Single-stranded DNA cytosine deaminase (Homo sapiens) (Q9GZX7 whole entry, looked up): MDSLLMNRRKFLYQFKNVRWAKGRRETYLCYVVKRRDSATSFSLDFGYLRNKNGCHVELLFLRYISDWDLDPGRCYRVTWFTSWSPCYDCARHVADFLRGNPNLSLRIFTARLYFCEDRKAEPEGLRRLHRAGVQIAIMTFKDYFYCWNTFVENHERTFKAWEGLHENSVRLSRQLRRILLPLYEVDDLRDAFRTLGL
row,Structure (SMILES),"activity change, negative = inhibition"
1,NC1CONC1=O (stereo unspecified),23.8% (inactive)
2,CC(=O)[C@H]1CCC2C3CC=C4C[C@@H](OS(=O)(=O)O)CC[C@]4(C)C3CC[C@@]21C (stereo partly specified),-0.37% (inactive)
3,CC1=C(/C=C/C(C)=C/C=C/C(C)=C\C(=O)O)C(C)(C)CCC1,21.3% (inactive)
4,COC(=O)[C@H](NC(=O)c1cc(-c2ccccc2)nc2ccccc12)c1ccccc1,13.8% (inactive)
5,COc1ccc2c(c1)c(CC(=O)O)c(C)n2C(=O)c1ccccc1,20% (inactive)
6,Cc1nc2c(OCc3ccccc3)cccn2c1CC#N,23.5% (inactive)
7,O=C(O)CCC(=O)N1CCCC1C(=O)O (stereo unspecified),3.64% (inactive)
8,O=C(O)Cc1ccc(O)c(O)c1,11.5% (inactive)
9,CCCCOc1cc(CC2CNC(=O)N2)ccc1OC (stereo unspecified),18% (inactive)
10,CCCc1c(OCCCOc2ccc(OCC(=O)O)cc2)ccc(C(C)=O)c1O,-3.03% (inactive)
11,OCC1NCC(O)C(O)C1O (stereo unspecified),18.2% (inactive)
12,CC(C)(C)c1ccc(/C=C/C(=O)Nc2ccc3c(c2)OCCO3)cc1,-4.88% (inactive)
13,CCCCCC(O)CCCC(=O)O (stereo unspecified),12.7% (inactive)
14,O=C(O)Cc1c[nH]c2ccc(O)cc12,31.1% (inactive)
15,Cn1cc(C(=O)OCC2CCN(CCNS(C)(=O)=O)CC2)c2ccccc21,9.98% (inactive)
16,CCCCCCC(=O)OC1CC(C)(C)NC(C)(C)C1,15.5% (inactive)
17,COc1ccc(C(=O)NCc2cccnc2)cc1C(=O)NCc1cccnc1,9.68% (inactive)
18,C=CCN1CCc2c(cc(O)c(O)c2Cl)C(c2ccccc2)C1 (stereo unspecified),-3.51% (inactive)
19,NCC(O)(CS(=O)(=O)O)c1ccc(Cl)cc1 (stereo unspecified),1.08% (inactive)

row,Structure (SMILES),"activity change, negative = inhibition"
1,NC(N)=NC(N)=Nc1ccccc1,23.9% (inactive)
2,COc1cc(CC(=O)O)ccc1O,1.58% (inactive)
3,O=C(O)c1ccccc1Nc1ccccc1,10.6% (inactive)
4,Nc1ncnc2c1nc(Br)n2C1OC2COP(=O)(O)O[C@@H]2C1O (stereo partly specified),14.8% (inactive)
5,Cc1nc(N=Nc2ccc(S(=O)(=O)O)cc2S(=O)(=O)O)c(COP(=O)(O)O)c(C=O)c1O,16.2% (inactive)
6,Nc1nc2c(cnn2CCc2ccccc2)c2nc(-c3ccco3)nn12,24.9% (inactive)
7,CC(N)(Cc1ccc(O)c(O)c1)C(=O)O (stereo unspecified),13.5% (inactive)
8,CC(C)[C@H](NC(=O)OCc1ccccc1)C(=O)N[C@H](C=O)Cc1ccccc1 (Cbz-Val-Phe-aldehyde),20.1% (inactive)
9,COc1cccc(OC)c1OCCNCC1CSc2ccccc2O1 (stereo unspecified),4.74% (inactive)
10,N=S(=O)(O)Cc1noc2ccccc12,12.8% (inactive)
11,CC(O)C(O)[C@H]1CNc2nc(N)[nH]c(=O)c2N1 (stereo partly specified),69.3% (inactive)
12,Oc1cc(O)c2c(c1)O[C@H](c1ccc(O)c(O)c1)[C@@H](O)C2,8.26% (inactive)
13,CCCCCCN(CCCCCC)C(=O)Cc1c(-c2ccc(F)cc2)[nH]c2ccccc12,-10.8% (inactive)
14,Cn1cc(C(F)(F)F)nc1-c1ccc(OCC(O)CNCCOc2ccc(O)c(C(N)=O)c2)cc1 (stereo unspecified),16.9% (inactive)
15,CCCC(=O)NCCc1c2n(c3ccc(OC)cc13)CCCc1ccccc1-2,-2.34% (inactive)
16,CC(=O)NCCc1c[nH]c2ccc(O)cc12,43.2% (inactive)
17,NCCS(=O)O,13.8% (inactive)
18,N[C@H](C(=O)O)c1cc(O)cc(O)c1,104% (inactive)
19,NC(C(=O)N[C@@H]1C(=O)N2C(C(=O)O)=C(Cl)CS[C@H]12)c1ccccc1 (stereo partly specified),57.2% (inactive)
